The list is not random: actives were taken first. Their share in the collection is about 10%.
HEK293 tox: cytotoxic compounds in HEK 293 cells. Potency, µM (series often up to 115 µM), inactives show at the highest dose activity change, negative = cytotoxicity, actives largely listed as inhibitors. HEK 293 viability, ATP luminescence (CellTiter-Glo), 48-72 h. AID 1345083. hit rate 6.6% among 94,000; note: nearly all actives have a fitted effect of over 60% in size
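Pintool-delivered compounds were incubated with HEK 293 cells (250 cells/well) at 37 degree Celsius for 48 or 72 hr. ATP-dependent luminescence (CellTiter-Glo) then reported remaining viable cells.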
Luciferase inh: inhibitors of firefly (Photinus pyralis) luciferase. P08659. purified P. pyralis luciferase, luminescence, biochemical. Potency, µM (highest dose often 115 µM), most hits filed as inhibitors. hit rate 2.5% among 76,000; note: nearly all actives have a fitted effect of over 65% in size
Target sequence (P08659 whole entry, looked up): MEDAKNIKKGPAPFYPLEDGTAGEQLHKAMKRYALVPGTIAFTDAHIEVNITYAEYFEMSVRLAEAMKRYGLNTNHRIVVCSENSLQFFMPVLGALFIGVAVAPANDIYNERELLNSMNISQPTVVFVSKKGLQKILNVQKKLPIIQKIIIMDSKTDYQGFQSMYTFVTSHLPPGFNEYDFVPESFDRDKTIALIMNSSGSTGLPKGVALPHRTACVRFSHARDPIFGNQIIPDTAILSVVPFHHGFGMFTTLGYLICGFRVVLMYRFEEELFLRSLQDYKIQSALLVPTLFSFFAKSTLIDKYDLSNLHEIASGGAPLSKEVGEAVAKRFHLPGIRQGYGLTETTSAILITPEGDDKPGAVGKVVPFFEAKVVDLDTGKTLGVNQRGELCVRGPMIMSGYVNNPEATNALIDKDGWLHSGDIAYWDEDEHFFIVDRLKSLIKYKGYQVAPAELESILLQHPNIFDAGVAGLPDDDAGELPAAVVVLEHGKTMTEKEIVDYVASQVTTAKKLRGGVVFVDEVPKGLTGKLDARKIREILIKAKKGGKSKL
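Luminescence read by CCD imaging after purified firefly luciferase (10nM final) was added to substrate buffer holding 10uM D-luciferin and 10uM ATP, pH 7.5, pre-dosed with compound.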
GPT2 inhibitor: inhibitors of human GPT2 alanine aminotransferase; Q8TD30; AID 1671188; Potency, µM (doses to about 57.7 µM), inactives show top-dose activity change, negative = inhibition, usual class: inhibitors; Recombinant GPT2, coupled pyruvate oxidase/HRP Amplex Red fluorescence; hit rate 0.25% among 100,000; note: nearly all actives have a fitted effect of over 60% in size
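Fluorescence read-out: pyruvate from GPT2 turnover coupled to pyruvate oxidase, HRP and Amplex Red (0.2mM ThPP, 0.2U/mL PO and HRP, 50uM Amplex final). Substrates 250uM a-KG, 2mM L-alanine; enzyme 10ng/uL; 30 min RT.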
NIH3T3 tox: kills NIH 3T3 cells; Potency, µM (series often up to 96.7 µM), for the others: at the highest dose activity change, negative = cytotoxicity, actives largely listed as inhibitors; NIH 3T3 viability, CellTiter-Glo ATP luminescence, 48-72 h; hit rate 4.3% among 94,000; note: nearly all actives have a fitted effect of over 55% in size
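Cytotoxicity is measured as loss of cellular ATP: NIH 3T3 cells (400/well) are exposed to compound for 48 or 72 hr at 37 °C, then CellTiter-Glo luminescence is imaged after 10 min at room temperature.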
NPR1 antag: human Npr1 receptor antagonism | HEK293 hNpr1 GloSensor cGMP, ANP-stimulated luminescence | AID 1347048 | hit rate 1.6% among 76,000 | P16066 | Potency, µM (highest dose often 46.3 µM), without a hit: at the top dose activity change, negative = inhibition, actives largely listed as inhibitors; calls by dose curve; note: nearly all actives have a fitted effect of over 60% in size
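HEK293 cells stably expressing human Npr1 and cGMP GloSensor pGS-40F, loaded 2 h with 2% GloSensor reagent, given compound 30 min at room temperature. Luminescence read before and 20 min after 0.1 nM hNppA.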
Active calls of the source: *; i = inactive; ? = inconclusive; · = no result shown; ! = repeats disagree; [ ] = remark or other dose. Unless noted, calls come from the whole dose curve; as a rule, active = well fitted curve in the direction sought with a large enough effect; inconclusive = small, poorly fitted or top-dose-only effect, or another doubt; inactive = no such curve, though single readings can be large; an effect the other way counts as inactive or inconclusive. % is set by controls: 0 for no effect and ±100 for the full control effect; potency is the fitted concentration of half-maximal effect.

SMILES | HEK293 tox | Luciferase inh | GPT2 inhibitor | NIH3T3 tox | NPR1 antag
CN1C[C@@H](NC(=O)CCC(=O)O)C[C@H]1c1nc(-c2ccc3ccccc3c2)no1 | -6%[172 µM] | 32µM* | i | -30%[174 µM] | 1%[70.6 µM]
COc1ccc(-c2noc(-c3nc(C(C)C)no3)n2)cc1 | ? | 11µM* | i | -5% | -20%
CC(=O)N1CC(CN2C(=O)c3c(c(C)nn3-c3ccccc3)C2C2CC2)C1 (configuration not stated) | ? | · | · | 22µM* | ·
COc1ccccc1-c1ccc(C(=O)N2CCC(NC(=O)NC(C)C)CC2)cc1 | ? | · | i | ? | ·
COc1ccc(-c2cc(NCCO)nc3[nH]ccc23)cc1C(F)(F)F | 40µM* | i | 0% | 40µM* | -16%
O=C(CC1CCCC1)NCC1CCC(=O)N(Cc2ccccc2)CC1 (configuration not stated) | ? | · | i | -23% | ·
O=C1CCN(C[C@@H](O)COCc2ccccc2)c2ccc(F)cc2CN1Cc1ccccc1 | 45µM* | · | · | ? | ·
O=C(NCCc1ccccc1F)c1ccc2nc(-c3cccnc3Cl)oc2c1 | 40µM* | · | 2% | -26% | ·
Cc1ccc(-c2cccc(CN3CCCC3C(=O)N3CCCC(C)C3)c2)cc1Cl (configuration not stated) | ? | · | · | 32µM* | ·
COC(=O)[C@@H]1Cc2c([nH]c3ccccc23)[C@H]2C[C@@H](NC[C@H]3CCCO3)C[C@@H](c3ccccc3F)N21 | 79µM* | i | -9% | 79µM* | 5%
COc1cccc(C(=O)N2CCC(N3C[C@H](O)C[C@H]3C(=O)N3CC=C(c4ccccc4)CC3)CC2)c1 | 79µM* | i | 2% | -28% | -3%
CNC(=O)C1CCCN1Cc1cccc(-c2cccc(OC)c2)c1 (configuration not stated) | ? | · | -8% | ? | ·
Cc1ccc(Nc2ccnc(N3CCC(C(=O)NCC4CCCO4)CC3)n2)cc1 (configuration not stated) | ? | · | 3% | ? | ·
COc1cccc(C(=O)NC2CCCN(Cc3ccc(-c4cccc(OC)c4)cc3)C2)c1 (configuration not stated) | 32µM* | · | i | 25µM* | ·
O[C@@H]1C[C@@H](c2nc(-c3ccccc3)no2)N(Cc2cccc(OC(F)(F)F)c2)C1 | ? | 71µM* | ? | ? | -1%[70.6 µM]
OC[C@@H]1CN(CC2CC2)C[C@H]1c1nc(-c2ccncc2)no1 | -3% | 35µM* | i | -11% | 0%
COC1C(CO)OC(n2cnc3c(=O)[nH]cnc32)C1O (configuration not stated) | · | · | i | · | ·
O=C(c1ccoc1)N1CCCN(Cc2ccc3c(c2)OCO3)c2ccccc21 | ? | · | -9% | ? | ·
COc1ccc(-c2cc(N3CCCN(C(=O)c4ccccc4OC)CC3)n[nH]2)cc1 | -26% | i | ? | -22% | -2%
COc1cccc(CNC(=O)c2ccc3nc(-c4ccnc(Cl)c4)oc3c2)c1 | -8% | · | i | -30% | ·
CCCCOc1c(CNC(C)c2ncccc2C)cccc1OC (configuration not stated) | 40µM* | i | -21%[11.5 µM] | 28µM* | -13%
COc1cccc(CNC(=O)CN2C(=O)NC3(CCCCC3)C2=O)c1 | 0% | i | -6% | -10% | 1%
Cc1ccccc1N(C)C1CN(C(=O)c2ccccn2)C1 | 79µM* | · | -23%[88.5 µM] | ? | ·
CS(=O)(=O)NCCc1ccc(CC2CCN(C(=O)CC3CCCC3)CC2)cc1 | ? | · | i | 40µM* | ·
CN(C)c1cccc(-c2cnc(Nc3cccc(N[S+](C)(=O)[O-])c3)c3c2CCO3)c1 | 20µM* | ? | i | ? | ?
SMILES | HEK293 tox | Luciferase inh | GPT2 inhibitor | NIH3T3 tox | NPR1 antag
O[C@@H]1C[C@@H](c2nc(-c3ccc(F)cc3)no2)N(Cc2ccncc2)C1 | 71µM* | 63µM* | 2%[88.5 µM] | ? | ?
Cc1nc(N2CCC(NC(=O)C3CCCCC3)CC2)cc(C(F)(F)F)n1 | ? | i | i | -7% | -15%
FC(F)(F)c1ccc(O[C@H]2COCCN(CC3CCCC3)C2)cc1 | 112µM* | i | -16%[88.5 µM] | 89µM* | -3%[70.6 µM]
N#CC1CCN(C(=O)c2nc3cccnc3n(Cc3ccccc3)c2=O)CC1 | 0% | · | -11% | -13% | ·
CCn1cc(-c2ccc(C)cc2)cc1C(=O)N1CCCN(C)CC1 | 79µM* | i | i | ? | -10%
C1=C(c2nc(-c3cccc4[nH]ncc34)cc3c2ccn3Cc2cccnc2)CCOC1 | 89µM* | i | ? | ? | -20%[70.6 µM]
CCn1nccc1C(=O)N1CCC(Cc2noc(C3CC3)n2)C1 (configuration not stated) | -30% | · | i | ? | ·
N#Cc1cccc(CN2C[C@@H](CO)[C@H](NC(=O)c3ccccc3)C2)c1 | ? | i | i | 5µM* | -2%
C=CCNC(=O)[C@@H]1Cc2cn(Cc3c(C)noc3C)c3cccc(c23)[C@H](CC(C)C)N1 | 100µM* | i | 1%[88.5 µM] | 112µM* | 0%[70.6 µM]
O=[S+]1([O-])NC2(CCN(CC3CCCCC3)CC2)COc2ccccc21 | 0% | · | -12% | 3% | ·
CN(C)c1ccc(CN2CCC3(C2)C(=O)N(c2ccccc2)c2ccccc23)cc1 (configuration not stated) | ? | · | i | 45µM* | ·
COCc1nc(-c2ccc(OC3CN(C(=O)c4cc(C)n(C)n4)C3)cc2)no1 | ? | i | i | -24% | -23%
O=c1[nH]c(C2CCN([S+](=O)([O-])c3cccs3)CC2)nn1-c1ccccn1 | -7% | · | -3% | -8% | ·
COc1ccc(CCNC(=O)c2cc(-c3ccccc3OC)c3nncn3n2)cc1 | ? | · | -15% | ? | ·
N#Cc1ccc(CN2CCCCCNC(=O)[C@@H]3CCC[C@@H]32)cc1 | 79µM* | i | -23% | ? | -9%
O=C(NCc1ccc(F)cc1)c1ccnc(-c2nnc3ccc(Nc4ccccc4)nn23)c1 | ? | i | -8% | 25µM* | -27%
COc1ccc(-c2cnc3n[nH]c(-c4ccccc4)c3n2)cc1 | 89µM* | i | -1%[88.5 µM] | 79µM* | -1%[70.6 µM]
C[C@H]1C(=O)N2c3ccccc3[C@@]3(O)C[C@@H]4C(=O)N[C@](C)(c5nc6ccccc6c(=O)n54)N1[C@@H]23 | · | · | -11%[27.3 µM] | · | ·
O=S(=O)(c1ccccc1)N1CCCC(OCc2noc(C3CCOCC3)n2)C1 (configuration not stated) | -25% | · | 2% | -30% | ·
COc1ccc(OC)c(NC(=O)c2cc3n(n2)CC(c2ccc4c(c2)OCO4)OC3)c1 (configuration not stated) | ? | i | i | -20% | 1%

High-throughput results from PubChem BioAssay.
